Several values for one entry are separate records, joined by “and”; a condition that tells them apart may be missing. Equal values may be shown once. Records with an inconclusive call do not appear. A call without a number means that no potency is given here. Activity calls are given as the source filed them. Unless noted, calls come from the whole dose curve; as a rule, active = well fitted curve in the direction sought with a large enough effect; inconclusive = small, poorly fitted or top-dose-only effect, or another doubt; inactive = no such curve, though single readings can be large; an effect the other way counts as inactive or inconclusive.
Key:
[1] = biological target: Glucagon-like peptide 1 receptor (Homo sapiens) (UniProt P43220); assay: qHTS of GLP-1 Receptor Agonists: LOPAC Validation (AID 624148);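 note: higher luminescence signal means agonism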
Chain of Glucagon-like peptide 1 receptor (Homo sapiens) (P43220 whole entry, looked up): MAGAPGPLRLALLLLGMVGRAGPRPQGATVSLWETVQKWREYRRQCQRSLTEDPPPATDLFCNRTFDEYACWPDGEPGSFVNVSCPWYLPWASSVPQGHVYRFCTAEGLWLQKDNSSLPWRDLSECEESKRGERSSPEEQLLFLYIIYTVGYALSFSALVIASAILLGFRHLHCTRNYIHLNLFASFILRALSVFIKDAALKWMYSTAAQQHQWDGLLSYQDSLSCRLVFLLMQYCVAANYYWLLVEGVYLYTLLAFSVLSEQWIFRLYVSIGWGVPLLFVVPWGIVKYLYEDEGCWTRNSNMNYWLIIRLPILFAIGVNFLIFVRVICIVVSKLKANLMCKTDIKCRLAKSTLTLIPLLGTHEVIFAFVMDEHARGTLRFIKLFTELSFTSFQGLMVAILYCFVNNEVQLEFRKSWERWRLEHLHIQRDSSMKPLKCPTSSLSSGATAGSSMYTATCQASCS
Procedure, shortened: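 HEK293 cells stably co-expressing a cAMP-responsive luciferase reporter and a hypersensitive GLP-1R were plated 12 h at 37 °C and exposed to compounds for 4-6 hr at 37 °C, 5% CO2. Luminescence was read 12 min after adding detection reagent.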

[2] = HTS Assay for Allosteric Antagonists of the Human D2 Dopamine Receptor: Hit Validation in HTRF (AID 624455);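 note: stable D1 dopamine receptor cell line scored for blocking the D1 response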
Procedure, shortened: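 Validation of hits used D1 receptor stably expressed in cells with HTRF detection of response inhibition; origin screen measured calcium flux following EC80 dopamine in a force-coupled, inducible Hek293 Trex D2 cell line.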

[3] = Cytotoxicity counterscreen for NFkB agonists and antagonists (AID 624476);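 note: cells exposed to compound for 48 hours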; note: potency is the fitted concentration of half-maximal effect
[4] = qHTS Assay for Identification of Small Molecule Agonists for NFkB Signaling Pathway. (AID 624478);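 note: compounds tested together with TNF alpha at its EC50 of 10 pM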
Procedure, shortened: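 Assay medium contained 0.5% FBS and 10 mM HEPES pH 7.3. Compounds were added together with TNF alpha (10 pM final), incubated 5 h at 37 C, and the beta-lactamase signal was measured fluorometrically.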

[5] = qHTS of Nrf2 Activators: LOPAC Validation (AID 624149)
Procedure, shortened: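 Following overnight seeding in 5% FBS OPTI-MEM, AREc32_Fluc cells receive compounds for a 24 hr incubation at 37 deg C with 5% CO2. Steady-Glo is added, and after 30 min at RT luminescence is recorded.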

[6] = qHTS assay for small molecule activators of the p53 signaling pathway (AID 651743; active = well fitted activation curve with a large enough effect in the signal ratio, not every such curve was filed as active; the % refers to the signal ratio); details: HCT-116 p53RE-bla, beta-lactamase FRET ratio, 16 h; activation: stronger effect = higher value
Procedure, shortened: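 Here HCT-116 cells with an integrated p53-responsive beta-lactamase gene were incubated with compounds (16 hours, 37 C) after a 5-hour plating period; beta-lactamase activity was detected as fluorescence intensity via B/G FRET substrate.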

[7] = qHTS assay for small molecule activators of the nuclear factor-kappa B (NF-kB) signaling pathway (AID 651749; active = well fitted activation curve with a large enough effect in the signal ratio; the % refers to the signal ratio); details: NF-kB-bla ME-180 cells, beta-lactamase FRET ratio, 16 h; stronger effect = higher value
Procedure, shortened: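 Beta-lactamase reporter expression, controlled by NF-kB response elements in ME-180 cells, was quantified fluorometrically via FRET disruption; cells at 2,000/well had been incubated with 23 nL test compound for 16 hr.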

[8] = biological target: Tumor necrosis factor (Homo sapiens) (UniProt P01375); assay: qHTS assay to identify small molecules that stimulate Tumor Necrosis Factor-alpha (TNF-alpha) secretion (AID 651757; active = well fitted curve in the direction sought with a large enough effect in the signal ratio; the % refers to the signal ratio)
Chain of Tumor necrosis factor (Homo sapiens) (P01375 whole entry, looked up): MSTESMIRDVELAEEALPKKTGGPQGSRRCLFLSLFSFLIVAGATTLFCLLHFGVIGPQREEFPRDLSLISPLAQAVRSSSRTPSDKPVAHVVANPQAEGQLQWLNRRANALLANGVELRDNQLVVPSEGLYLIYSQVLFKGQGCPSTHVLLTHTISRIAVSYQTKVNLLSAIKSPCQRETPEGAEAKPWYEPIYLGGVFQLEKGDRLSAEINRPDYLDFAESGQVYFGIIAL
Procedure, shortened: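 Using 3000 THP-1 cells per well, compounds and controls were applied for 17 hrs at 37 C. Detection followed with two labeled anti-TNF-alpha antibodies (cryptate donor, XL665 acceptor) for 3 hr at room temperature, measured by TR-FRET.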

[9] = qHTS assay for environmental chemicals that activate the Aryl hydrocarbon Receptor (AhR) signaling pathway (AID 651777); details: 1A2-DRE human hepatoma cells, luciferase, 24 h; activation: stronger effect = higher value; note: nearly all actives have a fitted effect of over 15% in size
Procedure, shortened: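 AhR activation is scored as a rise in luciferase from a stable DRE–CYP1A2 promoter construct in human hepatoma cells. Treatment lasts 24 hr at 37 C; detection uses One-Glo after 30 min at room temperature.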

[10] = biological target: Peroxisome proliferator-activated receptor alpha (Homo sapiens) (UniProt Q07869); assay: qHTS assay for small molecule agonists of the peroxisome proliferator-activated receptor alpha (PPARalpha) signaling pathway (AID 651778); details: PathHunter PPARalpha complementation, chemiluminescence, 6 h; max response: stronger effect = higher value; note: potency is the fitted concentration of half-maximal effect
Chain of Peroxisome proliferator-activated receptor alpha (Homo sapiens) (Q07869 whole entry, looked up): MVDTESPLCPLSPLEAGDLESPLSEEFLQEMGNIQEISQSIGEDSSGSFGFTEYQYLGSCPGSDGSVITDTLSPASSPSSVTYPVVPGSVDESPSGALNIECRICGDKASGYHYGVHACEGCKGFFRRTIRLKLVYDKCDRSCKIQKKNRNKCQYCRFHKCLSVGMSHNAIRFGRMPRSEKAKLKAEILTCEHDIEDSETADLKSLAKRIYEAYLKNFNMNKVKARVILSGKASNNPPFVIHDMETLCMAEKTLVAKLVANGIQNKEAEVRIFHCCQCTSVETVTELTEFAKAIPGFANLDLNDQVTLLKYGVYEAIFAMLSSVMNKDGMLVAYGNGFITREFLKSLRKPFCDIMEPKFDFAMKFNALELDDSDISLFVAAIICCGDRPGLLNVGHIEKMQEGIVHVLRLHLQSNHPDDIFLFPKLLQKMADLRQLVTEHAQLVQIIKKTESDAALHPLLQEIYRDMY
Procedure, shortened: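 Cells plated at 2,000/well and held overnight at 37 C, 5% CO2, then compound added by pin tool for 6 hr; after PathHunter detection reagent and 60 min at room temperature, chemiluminescence from enzyme complementation was read.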

[11] = qHTS assay for small molecule agonists of the antioxidant response element (ARE) signaling pathway (AID 651741; active = well fitted activation curve with a large enough effect in the signal ratio; the % refers to the signal ratio; note: potency is the fitted concentration of half-maximal effect)
Procedure, shortened: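 Beta-lactamase reporter expression driven by the antioxidant response element in HepG2 cells was detected by fluorescence with LiveBLAzer B/G FRET substrate (2 h, room temperature) following 16 h compound treatment at 37 C.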

[12] = qHTS assay for small molecule disruptors of the mitochondrial membrane potential - 1 hr assay (AID 651754; calls by dose curve; note: nearly all actives have a fitted effect of over 35% in size; note: potency is the fitted concentration of half-maximal effect)
Procedure, shortened: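 In this qHTS format, a 1 hr compound treatment of HepG2 cells precedes Mito-MPS staining, and membrane potential is judged from aggregate (red) against monomer (green) fluorescence intensity.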

[13] = qHTS assay for small molecule disruptors of the mitochondrial membrane potential - 5 hr assay (AID 651755; calls by dose curve; note: nearly all actives have a fitted effect of over 40% in size; note: potency is the fitted concentration of half-maximal effect)
Procedure, shortened: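 Seed HepG2 overnight, add compound, incubate 5 hr at 37C and 5% CO2, stain 30 min with Mito-MPS, then measure monomer (490/535 nm) and aggregate (540/590 nm) fluorescence.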

[14] = qHTS Assay for Identification of Small Molecule Antagonists for NFkB Signaling Pathway. (AID 624479; calls by dose curve;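 note: pathway stimulated with TNF alpha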; note: potency is the fitted concentration of half-maximal effect)
[15] = biological target: Tumor susceptibility gene 101 protein (Homo sapiens) (UniProt Q99816); assay: qHTS Assay for Iinhibitors of HIV-1 Budding by Blocking the Interaction of PTAP/TSG101: Hit Validation (AID 651600); details: PTAP peptide/TSG101 UEV interaction, biochemical assay; note: potency is the fitted concentration of half-maximal effect; nearly all actives have a fitted effect of over 70% in size
Chain of Tumor susceptibility gene 101 protein (Homo sapiens) (Q99816 whole entry, looked up, the tested form may be a part): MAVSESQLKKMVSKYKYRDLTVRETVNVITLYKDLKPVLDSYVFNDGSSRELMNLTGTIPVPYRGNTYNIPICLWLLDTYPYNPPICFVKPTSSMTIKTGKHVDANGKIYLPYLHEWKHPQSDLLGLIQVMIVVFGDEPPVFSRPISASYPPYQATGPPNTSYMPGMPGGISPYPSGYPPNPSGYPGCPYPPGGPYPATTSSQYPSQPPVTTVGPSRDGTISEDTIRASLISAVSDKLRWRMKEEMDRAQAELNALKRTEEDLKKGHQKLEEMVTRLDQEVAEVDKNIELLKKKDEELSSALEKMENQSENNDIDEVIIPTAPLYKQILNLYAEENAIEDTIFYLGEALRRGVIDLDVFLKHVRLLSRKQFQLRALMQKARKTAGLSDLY
Procedure, shortened: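 Compounds are added to the Tsg101 binding domain (10 uM final) in pH 7.5 HEPES buffer. FITC-PTAP peptide follows at 50 nM final. After 20 min at r.t., polarized FITC emission is measured.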

[16] = Cell Proliferation Assay against the TMD8 Cell Line (AID 651645); details: TMD8 DLBCL cell line proliferation/viability; at 46.1 µM (top of the series) unless noted;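 note: cells exposed to compound for 48 h before reading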
Procedure, shortened: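 500 TMD8 cells/well, RPMI + Glutamax, no phenol red, 5% FBS; cpd added immediately; 48 h, 37C, 5% CO2; CellTiter-Glo, luminescence. Controls: DMSO = 100%, bortezomib 9.2 uM final = 0%.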

[17] = Cell Proliferation Assay against the HBL1 Cell Line (AID 651646); details: HBL1 DLBCL cells; at 46.1 µM (top of the series) unless noted;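 note: cells exposed to compound for 48 h before reading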
Procedure, shortened: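 After a 48 h incubation of 500 HBL1 cells/well in phenol red-free RPMI plus 5% FBS, relative luciferase units from CellTiter-Glo gave percent activity against DMSO and 9.2 uM bortezomib (final) controls.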

[18] = Cell Proliferation Assay against the TMD8 Cell Line (Caspase readout at 16 hrs) (AID 651712); note: potency is the fitted concentration of half-maximal effect
Procedure, shortened: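 16 h, 37 °C, TMD8 (500 cells/well), RPMI/5% FBS no phenol red; Caspase-Glo 3/7, 15 min RT, luminescence; %act: DMSO 0, bortezomib 9.2 uM final 100.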

[19] = Cell Proliferation Assay against the TMD8 Cell Line (Caspase readout at 8 hrs) (AID 651713); note: potency is the fitted concentration of half-maximal effect
Procedure, shortened: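 Luminescent caspase 3/7 assay; TMD8 cells, 8 h treatment at 37C, 5% CO2. Normalisation: DMSO 0%, 9.2 uM bortezomib 100%.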

O=C(C1CCCCC1)N1CC(=O)N2CCc3ccccc3C2C1 (centres undefined)
Potency [1]: inactive
Potency [2]: inactive

O=c1c(O)c(-c2ccc(O)c(O)c2)oc2cc(O)cc(O)c12
Potency [1]: inactive
Potency [2]: inactive
Potency [3]: inactive
outcome [4]: inactive

Cc1cn([C@H]2C[C@H](N=[N+]=[N-])[C@@H](CO)O2)c(=O)[nH]c1=O
Potency [1]: inactive
outcome [5]: inactive
Potency [2]: inactive
activation [6]: 7.41% (inactive) and -3.71% (inactive)
activation [7]: 0.977% (inactive) and -0.0662% (inactive)
outcome [8]: inactive
activation [9]: -0.858% (inactive) and 1.65% (inactive)
max response [10]: 0.0124% (inactive) and -0.27% (inactive)

CN1C2CCC1CC(OC(=O)C(CO)c1ccccc1)C2 (centres undefined)
outcome [5]: inactive
Potency [2]: inactive

Cn1cnc2c1c(=O)[nH]c(=O)n2C
Potency [1]: inactive
outcome [5]: inactive
Potency [2]: inactive
Potency [11]: inactive
activation [7]: -2.65% (inactive)
activation [9]: 2.86% (inactive)
max response [10]: -2.11% (inactive)

COc1ccc2c(c1)c(CC(=O)O)c(C)n2C(=O)c1ccc(Cl)cc1
Potency [1]: inactive
outcome [5]: inactive
Potency [2]: inactive
activation [6]: -7.78% (inactive) and -10.3% (inactive)
outcome [8]: inactive
activation [9]: 0.534% (inactive) and -1.07% (inactive)
max response [10]: 11.2% (inactive) and 10.8% (inactive)

NCCS(=O)(=O)O
Potency [1]: inactive
outcome [5]: inactive
Potency [2]: inactive
activation [6]: -1.87% (inactive)
Potency [12]: inactive
Potency [13]: inactive
outcome [8]: inactive
activation [9]: -0.375% (inactive)
max response [10]: 5.59% (inactive)

CC(C)(Oc1ccc(C2CC2(Cl)Cl)cc1)C(=O)O (centres undefined)
Potency [1]: inactive
outcome [5]: inactive
Potency [2]: inactive
activation [6]: -1.02% (inactive)
activation [7]: 1.65% (inactive)
Potency [10]: 14.1 µM (active)

CC(COc1ccccc1)N(CCCl)Cc1ccccc1 (centres undefined)
Potency [1]: inactive
outcome [5]: inactive
Potency [2]: inactive
outcome [8]: inactive
max response [10]: -4.85% (inactive) and -2.28% (inactive)

CC[C@@]1(O)C(=O)OCc2c1cc1n(c2=O)Cc2cc3c(CN(C)C)c(O)ccc3nc2-1
Potency [3]: 0.0235 µM (active)
outcome [4]: inactive
Potency [14]: 5.95 µM (active)
Potency [15]: 6.51 µM (active)
viability (% of control) [16]: 4.59%
viability, percent of control [17]: 33.6%
Potency [18]: 0.0074 µM (active)
Potency [19]: 1.48 µM (active)

N[C@@H](Cc1c[nH]c2ccc(O)cc12)C(=O)O
Potency [1]: inactive
outcome [5]: inactive
Potency [2]: inactive
activation [7]: 0.166% (inactive)
Potency [13]: inactive
max response [10]: -1.51% (inactive)

CN(C)C(=N)N=C(N)N
Potency [3]: inactive
outcome [4]: inactive
Potency [14]: inactive
viability (% of control) [16]: 131%
viability, percent of control [17]: 125%
Potency [18]: inactive
Potency [19]: inactive

O=C(c1ccc(OCCN2CCCCC2)cc1)c1c(-c2ccc(O)cc2)sc2cc(O)ccc12
Potency [1]: inactive
outcome [5]: inactive
Potency [2]: inactive
activation [9]: -4.31% (inactive)
max response [10]: -6.34% (inactive)

CC#C[C@]1(O)CC[C@H]2[C@@H]3CCC4=CC(=O)CCC4=C3[C@@H](c3ccc(N(C)C)cc3)C[C@@]21C
Potency [1]: inactive
outcome [5]: inactive
Potency [2]: inactive
Potency [11]: 21.7 µM (active)
activation [7]: 4.11% (inactive)
activation [9]: 14.1% (inactive)
max response [10]: -3.32% (inactive)

CS(=O)(=O)CCNCc1ccc(-c2ccc3ncnc(Nc4ccc(OCc5cccc(F)c5)c(Cl)c4)c3c2)o1
Potency [3]: 23.5 µM (active)
outcome [4]: inactive
viability (% of control) [16]: 0.834%
viability, percent of control [17]: 3.03%

CN(C)CCOC(c1ccccc1)c1ccccc1
Potency [1]: inactive
outcome [5]: inactive
Potency [2]: inactive
activation [9]: 0.827% (inactive)
max response [10]: -3.61% (inactive)

Cc1ccc(-c2cc(C(F)(F)F)nn2-c2ccc(S(N)(=O)=O)cc2)cc1
outcome [4]: inactive
Potency [14]: 43.2 µM (active)
viability (% of control) [16]: 57.7% [at 92.2 µM]
viability, percent of control [17]: 6.48% [at 92.2 µM]
Potency [19]: 54 µM (active)
Potency [11]: 66.8 µM (active)
activation [7]: -1.1% (inactive)
Potency [12]: 42.2 µM (active)
Potency [13]: 42.2 µM (active)
outcome [8]: inactive
activation [9]: -1.91% (inactive)
max response [10]: 3.54% (inactive)

CC1(CN2CCC(n3c(=O)[nH]c4ccccc43)CC2)OCc2ccccc2-n2cccc21 (centres undefined)
outcome [4]: inactive
viability (% of control) [16]: 12.7%
viability, percent of control [17]: 6.74%

Nc1c2c(nc3ccccc13)CCCC2
Potency [1]: inactive
outcome [5]: inactive
Potency [2]: inactive
activation [6]: 1% (inactive)
activation [9]: 11.6% (inactive)
max response [10]: -6.35% (inactive)

Cc1cn([C@H]2C=C[C@@H](CO)O2)c(=O)[nH]c1=O
Potency [1]: inactive
outcome [5]: inactive
Potency [2]: inactive
Potency [11]: inactive
outcome [8]: inactive
activation [9]: 0.0815% (inactive) and -0.191% (inactive) and -0.434% (inactive)
max response [10]: 1.44% (inactive) and 1.55% (inactive) and -0.234% (inactive)

OCCN(CCO)c1nc(N2CCCCC2)c2nc(N(CCO)CCO)nc(N3CCCCC3)c2n1
Potency [1]: inactive
Potency [2]: inactive
Potency [15]: 18.3 µM (active)

CC(C(=O)O)c1cccc(C(=O)c2ccccc2)c1 (centres undefined)
Potency [1]: inactive
Potency [2]: inactive

COc1cc2c(c(OC)c1OC)-c1ccc(OC)c(=O)cc1[C@@H](NC(C)=O)CC2
Potency [1]: inactive
outcome [5]: inactive
Potency [2]: inactive
activation [7]: 2.95% (inactive) and 1.58% (inactive) and 1.39% (inactive)
Potency [12]: inactive
Potency [13]: inactive
outcome [8]: inactive
activation [9]: -0.775% (inactive) and -1.98% (inactive) and -0.55% (inactive)
max response [10]: -2.35% (inactive) and 0.0679% (inactive) and 8.6% (inactive)

Source: PubChem BioAssay (NCATS)
